Shown are actives, neighbours in structure and some others; about 3.5% of the full set was active somewhere.
Anthrax LF prot – Bacillus anthracis LF protease inhibitors, primary screen, biochemical, multiplex microsphere, MLPCN library | Lethal factor (Bacillus anthracis), P15917 | AID 588501, 2011 | inhibition, % at 10 µM | actives 0.12% (n = 360,000) | multiplex microsphere protease cleavage assay; note: plate controls were buffer without enzyme for full effect and enzyme alone for no effect
Target sequence (P15917 whole entry, looked up): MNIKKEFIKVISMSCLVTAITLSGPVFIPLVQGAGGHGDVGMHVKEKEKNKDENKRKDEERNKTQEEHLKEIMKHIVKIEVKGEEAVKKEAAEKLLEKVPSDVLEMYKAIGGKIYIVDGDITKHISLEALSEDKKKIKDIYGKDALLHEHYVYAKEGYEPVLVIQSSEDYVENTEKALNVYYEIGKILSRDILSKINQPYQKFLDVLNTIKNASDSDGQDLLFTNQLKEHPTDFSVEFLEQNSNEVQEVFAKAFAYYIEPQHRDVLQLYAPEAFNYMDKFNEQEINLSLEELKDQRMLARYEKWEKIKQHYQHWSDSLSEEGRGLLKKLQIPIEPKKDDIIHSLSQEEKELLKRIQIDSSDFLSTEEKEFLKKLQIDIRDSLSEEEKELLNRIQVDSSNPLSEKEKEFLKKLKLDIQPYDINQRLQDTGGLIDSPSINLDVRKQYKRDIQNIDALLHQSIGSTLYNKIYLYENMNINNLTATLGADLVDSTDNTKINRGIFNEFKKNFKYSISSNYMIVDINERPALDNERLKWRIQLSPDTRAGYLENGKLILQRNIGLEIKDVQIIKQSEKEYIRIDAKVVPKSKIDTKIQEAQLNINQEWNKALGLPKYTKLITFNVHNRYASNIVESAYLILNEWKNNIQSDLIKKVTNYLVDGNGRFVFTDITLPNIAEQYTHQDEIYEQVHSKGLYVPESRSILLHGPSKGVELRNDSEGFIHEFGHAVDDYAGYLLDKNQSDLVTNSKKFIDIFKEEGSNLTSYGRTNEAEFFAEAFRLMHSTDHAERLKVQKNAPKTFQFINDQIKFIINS
BoNT A protease – BoNT/A light chain protease inhibitors, primary screen, biochemical, flow cytometry, MLPCN library | multiplex microsphere protease substrate cleavage | inhibition, % at 10 µM | AID 588499, 2011 | actives 0.17% (n = 360,000) | Botulinum neurotoxin type A light chain protease (Clostridium botulinum A str. ATCC 3502); note: plate controls were buffer without enzyme for full effect and enzyme alone for no effect
Vc quorum ag – inducers of Vibrio cholerae quorum light production without autoinducers, primary screen, BH1578 luxS cqsA deficient, single point. V. cholerae BH1578 lux reporter, luminescence, 6 h. activation, % at 18.7 µM. actives 0.16% (n = 350,000); in the data active = activation mostly above about 9.7%, no sharp cut-off; inconclusive = no clear call, values can overlap the other calls; inactive = mostly below about 3.7%
Autofluor counter – flagged as autofluorescent in microsphere protease counterscreen | compound autofluorescence counterscreen, microsphere flow cytometry; hits give high values | fluorescence intensity (concentration not given with the values) | actives 3.1% (n = 360,000); in the data active = fluorescence intensity above about 16000; inconclusive = no clear call, values can overlap the other calls
BoNT F protease – BoNT/F light chain protease inhibitors, primary screen, biochemical, flow cytometry, MLPCN library; Botulinum neurotoxin type F light chain protease (Clostridium botulinum); Multiplex microsphere protease cleavage assay; inhibition, % at 10 µM; actives 0.22% (n = 360,000); AID 588497, 2011; in the data active = inhibition above about 35%, passing the limit was not always enough; inconclusive = no clear call, values can overlap the other calls; note: plate controls were buffer without enzyme for full effect and enzyme alone for no effect
* marks the source's active call; other numbers are inactive results; i = inactive; u = inconclusive; x = not tested or not shown. Cut-off read from the data, not from the text of the source, unless noted: active = inhibition above about 30%; inconclusive = no clear call, values can overlap the other calls; inactive = below that.

SMILES | Anthrax LF prot | BoNT A protease | Vc quorum ag | Autofluor counter | BoNT F protease
Cc1cc(=O)[nH]c2c1c(C)nn2C1CCCC1 | -8 | 5 | 0 | 18691* | 5
Cc1nn(C)c(C)c1S(=O)(=O)N1CCC(C(=O)NC2CCCc3ccccc32)CC1 (stereo unspecified) | 6 | -1 | 0 | 6357 | -5
Cc1c(NC(=O)CSc2nccn2C)c(=O)n(-c2ccccc2)n1C | -1 | u | 0 | 16417* | 0
CN(C(=O)COC(=O)CCC(=O)c1ccc(F)cc1)C1CCCCC1 | 8 | 0 | i | 2893 | -2
COc1cccc(C(=O)NCC2CCN(c3ccc(S(=O)(=O)N4CCOCC4)cc3)CC2)c1 | -2 | -13 | -1 | 10368 | 25
Cn1cc(-c2nnnn2-c2cccc(C(F)(F)F)c2)c(C(F)(F)F)n1 | -2 | -3 | -1 | 24492* | -4
Cc1ccc(N2C(=O)C3ON(c4ccccc4)C(c4ccncc4)C3C2=O)cc1 (stereo unspecified) | 0 | 0 | -7 | 20770* | 0
CCN(CC)S(=O)(=O)c1ccc(F)cc1 | 0 | u | i | 17034* | -2
Cc1ccsc1C1Nc2ccc3ncccc3c2C2=C1C(=O)CCC2 (stereo unspecified) | 1 | 3 | 1 | 20032* | 0
O=C(NC1CCN(Cc2nnnn2CCc2ccccc2)CC1)c1ccccc1F | -2 | 3 | -6 | 22189* | 5
CC(C)(C)C(CN1CCCC1)OC(=O)c1ccccc1 (stereo unspecified) | -7 | 1 | i | 3807 | u
COc1cccc(NC(=O)COc2cccc(-n3cnnn3)c2)c1 | -5 | 0 | i | 4517 | -2
CN1CCc2c(c3c(n2C)CCN(C)C3c2ccc(F)cc2)C1c1ccc(F)cc1 (stereo unspecified) | -2 | 0 | 0 | 8152 | -1
COc1ccc(CNC(=O)C2=CCN(S(=O)(=O)c3ccc(C)cc3)CC2)cc1 | 1 | 0 | -1 | 4303 | -2
Cc1nc(CC(=O)c2ccc(O)cc2O)cs1 | -2 | u | i | 22193* | -12
CC(C)C(=O)Nc1ccc(NC(=O)c2cc3ccccc3o2)cc1 | -3 | -2 | 1 | 22449* | -5
N#Cc1ccccc1S(=O)(=O)N1CCN(C(=O)c2cn(-c3ccccc3)nc2-c2cccnc2)CC1 | -3 | 0 | -2 | 9109 | -4
CC(NC(=O)/C(C#N)=C1\N=C(NC(=O)c2cccs2)c2ccccc21)c1ccccc1 (stereo unspecified) | 15 | 30* | 0 | 6060 | 9
COC(=O)c1cc(C(=O)Nc2cccc(C)n2)cc([N+](=O)[O-])c1 | -1 | 0 | i | 2589 | -6
CN(C)c1nc(OCCOC(=O)COc2ccc(Cl)cc2Cl)nc(N(C)C)n1 | -7 | 0 | -1 | 21324* | 1
Cc1ccc(CNCC(O)(c2ccc(F)cc2)c2ccc(F)cc2)cc1 | -8 | u | -1 | 22638* | -13
CCc1nnc(NC(=O)CSc2nnc3scc(-c4ccc(C)cc4)n23)s1 | 0 | -2 | i | 21013* | -1
COc1ccc(CN2C(=O)CCC2(C)C(=O)NCc2cccnc2)c(OC)c1 (stereo unspecified) | 1 | u | 0 | 22905* | -2
COc1ccc2nc(C)cc(SCC(=O)N/N=C/c3cccc4ccccc34)c2c1 | -1 | 1 | -1 | 19063* | -2
COc1ccc(CC(=O)NCc2ccccc2Cl)cc1S(=O)(=O)N1CCOCC1 | 1 | 0 | i | 23297* | -1
SMILES | Anthrax LF prot | BoNT A protease | Vc quorum ag | Autofluor counter | BoNT F protease
COc1ccc(NC(=O)N2CCCC(C(=O)NCCc3ccccc3)C2)cc1 (stereo unspecified) | -1 | -1 | 0 | 4581 | 4
COC(=O)c1[nH]c2cccc(OC)c2c1NC(=O)CN(C)CC1OCCO1 | -12 | -1 | i | 16319* | -2
COc1cc(C(=O)NCC2CCCN2S(=O)(=O)c2cccs2)cc(OC)c1OC (stereo unspecified) | -6 | -7 | -1 | 7267 | -9
CN(C(=O)COC(=O)CNC(=O)c1ccc(C(C)(C)C)cc1)c1c(N)n(Cc2ccccc2)c(=O)[nH]c1=O | x | x | i | x | x
O=S(=O)(Nc1cccnc1)c1ccc2c(c1)OCCO2 | 1 | -1 | i | 3519 | 1
CN(CC(=O)Nc1cccc(F)c1)C(=O)CCCN1C(=O)c2cccc3cccc(c23)C1=O | -6 | 1 | i | 6023 | -3
COc1ccc(CCNC(=O)c2nonc2N)cc1 | -6 | 0 | i | 6706 | 9
CSc1ncccc1C(=O)NC1CCN(Cc2ccccc2)CC1 | 1 | 3 | -2 | 5849 | -1
CCN(CC)C(=O)CC(c1ccccc1)c1ccco1 (stereo unspecified) | -5 | -1 | 0 | 24247* | -3
CN1CCCCCC1=Nc1ccc([N+](=O)[O-])cc1 | 1 | 0 | 0 | 2847 | 39*
Cc1noc(C)c1C(=O)OCC(=O)c1cc(C)n(Cc2ccccc2Cl)c1C | -17 | -2 | i | 22970* | -4
CSc1ccccc1NC(=O)C1CCCO1 (stereo unspecified) | 1 | 2 | i | 22505* | 2
COc1ccccc1CNCC(O)(c1ccc(F)cc1)c1ccc(F)cc1 | 8 | -1 | -1 | 3812 | -12
Cc1sc2nc(SCC(=O)NCCO)n(C)c(=O)c2c1C | -10 | u | i | 21991* | 0
CC(=O)Nc1ccc(NC(=O)c2cc(-n3cnnc3)ccc2Cl)cc1 | 1 | 0 | 0 | 3896 | -2
O=C(Cc1ccsc1)Nc1ccccc1F | 2 | 1 | 0 | 5608 | -1
O=C(OCc1ccccc1)N1CCC2CC1c1cc(N3CCCCC3)ccc12 (stereo unspecified) | -13 | -1 | -1 | 3596 | -5
COc1ccc(-c2cc3nc4n(c(=O)c3s2)CCC4)cc1 | 0 | u | -1 | 23433* | 1
CCOc1ccc(NC(=O)Nc2cc(C(=O)O)ccc2N2CC3CC(C2)c2cccc(=O)n2C3)cc1 (stereo unspecified) | 0 | -2 | 1 | 6073 | -6
Cc1ccc(S(=O)(=O)N2CCC[C@H]2C(=O)Nc2ccccc2C)cc1 | -12 | 0 | i | 3349 | 3
COc1ccc(-c2ccc(SCC(=O)N3CCCC3)nn2)cc1OC | 0 | 3 | 0 | 19444* | 6
CCN(CC)C(=O)CSc1nnc(CSc2ncccn2)n1C | -2 | -1 | 0 | 4066 | -7
Cc1ccc2c3c(cccc13)-c1ccccc1C2=O | 44* | 74* | 0 | 6102 | 28
O=C(NCCCN1CCCC1=O)c1cccc(C(F)(F)F)c1 | 3 | u | -2 | 20148* | 2
CCCN1CCN(C(=O)c2cn(CC(C)C)c(=O)c3cc(OC)c(OC)cc23)CC1 | 8 | 2 | 0 | 9308 | 1
